eIF4E 4G PPI: eIF4E/eIF4G interaction inhibition in translation initiation. P63073+Q04637. TR-FRET eIF4E-eIF4GI(517-606) binding, 2 h. inhibition, % at 21.7 µM. hit rate 0.37% among 220,000
Mcl1 Bid PPI: Mcl-1/Bid interaction inhibition. Q07820. inhibition, % at 21.7 µM. hit rate 0.97% among 220,000. TR-FRET Mcl-1/Bid-Dy647 peptide binding, 1536-well;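 active = compounds that cut the binding signal by more than half at the single screening dose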;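 also: His-tagged Mcl-1 with europium anti-His antibody binding Bid BH3 peptide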
Target sequence (Q07820 whole entry, looked up): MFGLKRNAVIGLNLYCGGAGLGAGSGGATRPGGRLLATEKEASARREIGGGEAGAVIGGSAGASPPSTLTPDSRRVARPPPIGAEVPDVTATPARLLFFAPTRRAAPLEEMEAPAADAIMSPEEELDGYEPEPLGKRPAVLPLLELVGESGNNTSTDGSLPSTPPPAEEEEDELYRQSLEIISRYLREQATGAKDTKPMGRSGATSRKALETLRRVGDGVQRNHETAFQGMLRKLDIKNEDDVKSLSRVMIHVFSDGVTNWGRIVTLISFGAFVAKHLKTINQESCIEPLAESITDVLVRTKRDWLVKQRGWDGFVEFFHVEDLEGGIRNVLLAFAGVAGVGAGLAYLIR
Mcl-1 Bim block: human Bim-Mcl-1 interaction inhibition. Bead-based flow cytometry, Bim peptide-Mcl-1 binding. Q07820. hit rate 0.1% among 190,000. inhibition, % at 10 µM; in the data active = inhibition above about 40%
14-3-3 Bad PPI: disrupts binding of bovine 14-3-3 zeta to phospho-Bad peptide; hit rate 0.71% among 220,000; TR-FRET 14-3-3zeta/Dy647-pBad peptide displacement, 1 h; P63103; inhibition, % at 21.7 µM;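 active = inhibition above about 70%, limit read from the data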
Target sequence (P63103 whole entry, looked up): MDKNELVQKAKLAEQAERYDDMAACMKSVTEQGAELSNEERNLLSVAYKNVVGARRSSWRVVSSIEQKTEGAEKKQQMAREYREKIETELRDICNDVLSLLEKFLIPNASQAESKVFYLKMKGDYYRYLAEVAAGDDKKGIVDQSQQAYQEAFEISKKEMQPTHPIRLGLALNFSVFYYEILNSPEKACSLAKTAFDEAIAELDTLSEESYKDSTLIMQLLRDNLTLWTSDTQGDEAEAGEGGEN
NCF1 inh: blocks human p47phox regulatory protein of NADPH oxidases; P14598; inhibition, % at 24.7 µM; AID 1274; p47phox/p22phox peptide binding, fluorescence polarization, 2 h; hit rate 0.53% among 220,000
Mcl1 Noxa PPI: Mcl-1/Noxa interaction inhibition | Q07820 | TR-FRET Mcl-1/Noxa peptide binding, 2 h | inhibition, % at 21.7 µM | hit rate 1.5% among 220,000;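 active = compounds that cut the protein-peptide binding signal by more than 50% relative to plate controls in a single-dose test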;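 also: His-tagged Mcl-1 with rhodamine Noxa BH3 peptide and terbium anti-His antibody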
Of the large screens only hits and unclear results are named; the others gave an inactive call; [ ] = remark or other dose. Compounds with a hit are over-represented: about 3.3% of the library has one in this group of screens.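 The calls were made as follows, unless noted: active = inhibition above about 30% (limit read from the data); inactive = the rest.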

O=C(C/C=N\OCc1ccc([N+](=O)[O-])cc1)Nc1ccc(F)cc1F	none
O=C(CSc1n[nH]c(=O)[nH]c1=O)Nc1cccc(S(=O)(=O)N2CCOCC2)c1	none
Cc1ccc(C(=O)NCCc2ccc(S(N)(=O)=O)cc2)cc1[N+](=O)[O-]	none
CCOC(=O)CSc1ccc(-c2nc3ccccc3[nH]2)cn1	Mcl1 Noxa PPI 51
CCc1nnc(NC(=O)C(CC)CC)s1	none (no result: Mcl-1 Bim block)
CC(C)(C)OC(=O)C1C(=O)CC(C)(O)C(C(=O)OC(C)(C)C)C1c1cccnc1 (centres undefined)	14-3-3 Bad PPI 80
CCc1ccccc1Nc1nc2ccccc2n1C(C)C	none
CC(C)[C@H](NC(=O)c1ccco1)C(=O)OCc1cc(=O)n2c(n1)sc1ccccc12	Mcl1 Noxa PPI 60 (no result: NCF1 inh)
COc1ccc(-c2nn(-c3ccccc3)cc2/C=C/C(=O)O)cc1[N+](=O)[O-]	none (no result: Mcl-1 Bim block)
O=C(Nc1nnc(-c2ccc3c(c2)CCCC3)o1)c1ccccc1	none
O=C(CSc1ccc2nnc(-c3cccc(F)c3)n2n1)N1CCCc2ccccc21	none
CN(C)c1ccnc(-n2cccc2/C=N/OCc2cccc(F)c2)c1C#N	14-3-3 Bad PPI 79.8
CC(C)Oc1ccc(C(=O)Nc2ccc(N3CCCC3)cc2)cc1	NCF1 inh 34
O=C1C2C3C=CC(C2C(=O)N1CCCO)C1C2C(=O)N(CCCO)C(=O)C2C31 (centres undefined)	Mcl1 Bid PPI 63
CCN(CC)C(=O)COC(=O)c1cc(-c2ccco2)nc2ccccc12	eIF4E 4G PPI 34, NCF1 inh 46, Mcl1 Noxa PPI 90
COC(=O)c1[nH]c2ccccc2c1NC(=O)c1ccccc1[N+](=O)[O-]	Mcl-1 Bim block 93.0
O=[N+]([O-])c1ccc(Nc2nc(NC3CCCCC3)nc(N3CCCC3)n2)cc1	none
O=C(CSc1ccccn1)N/N=C/c1ccccc1[N+](=O)[O-]	14-3-3 Bad PPI 84[fluorescence artefact?]
O=C(Cc1ccc([N+](=O)[O-])cc1)Nc1cc(C(F)(F)F)cc(C(F)(F)F)c1	none (no result: Mcl-1 Bim block)
CCc1ccc(NC(=O)Nc2cccc(OC)c2)cc1	none
COc1cccc(CNC23CC4CC(CC(C4)C2)C3)c1OCc1ccccc1	none
O=C(COc1ccc(Cl)cc1Cl)NCC(=O)N/N=C/c1c[nH]c2ccccc12	Mcl1 Noxa PPI 58
O=C(O)C1Nc2c(C(=O)N3CCOCC3)cccc2C2C=CCC12 (centres undefined)	Mcl1 Noxa PPI 80.2
c1ccc(-c2nc(NCc3cccnc3)c3oc4ccccc4c3n2)cc1	Mcl1 Bid PPI 63, 14-3-3 Bad PPI 81
C=C(C)c1cccc(C(C)(C)NC(=O)N(C)C2CCN(C)CC2)c1	NCF1 inh 110
N#Cc1ccsc1NC(=O)CSc1ncn[nH]1	none
CN(C)C(=O)C1CCC(=O)N1Cc1cccs1 (centres undefined)	14-3-3 Bad PPI 88.2
O=C(NC(=S)Nc1nc2c(s1)CSc1ccccc1-2)c1ccccc1	Mcl1 Noxa PPI 72.7
Cc1cc(C(=O)OCC(=O)Nc2sc3c(c2C#N)CCC(C)C3)c2ccccc2n1 (centres undefined)	Mcl1 Noxa PPI 93
O=C(NCc1cccnc1)C(=O)N/N=C/c1ccc([N+](=O)[O-])cc1	none
Cc1cc(C)c2c(c1)c(C)cc1nnc(SCC(=O)c3cccs3)n12	14-3-3 Bad PPI 73
CN(C)S(=O)(=O)N1CCN(c2cccc(Cl)c2)CC1	Mcl1 Noxa PPI 54.9
CCOC(=O)c1ccccc1NC(=O)c1c(O)c2ccccc2n(CC)c1=O	none
CN(C)CCCCOc1ccccc1-c1ccccc1	Mcl1 Bid PPI 73
Cc1ccc(Cl)cc1NC(=S)N(CCCN1CCN(C)CC1)Cc1ccco1	none
Cc1cc(=O)[nH]c(-c2ccc(C(F)(F)F)cc2)n1	none (no result: Mcl-1 Bim block)
O=C(CCN1CCc2ccccc2C1)Nc1cccc(F)c1	Mcl1 Bid PPI 77
CCOC(=O)c1ccc(NC(=O)Nc2ccon2)cc1	none (no result: Mcl-1 Bim block)
COc1ccc(C(=O)OC(C)CN2CCN(C)CC2)cc1OC (centres undefined)	14-3-3 Bad PPI 88.9
Cc1cc(C)c(C)c(S(=O)(=O)ON2C(=O)c3ccccc3C2=O)c1C	none
COc1cccc(CNc2ccc(F)c(Cl)c2)c1	14-3-3 Bad PPI 78
CCCc1ccc(OCc2nc(-c3ccc(NC(=O)c4ccco4)cc3)no2)cc1	Mcl1 Bid PPI 60
COc1cccc(OC)c1C(=O)Nc1ccccc1C(=O)N1CCOCC1	Mcl1 Bid PPI 84
CCC(=O)NC(NC(=S)Nc1ccc(S(N)(=O)=O)cc1)C(Cl)(Cl)Cl (centres undefined)	none
O=C(CSc1nnc(SCc2ccccc2)s1)N/N=C/C=C/c1ccco1	Mcl1 Noxa PPI 106
CC(C)CC(=O)Nc1ccc(-c2nnn(CC(=O)NCc3ccco3)n2)cc1	none
O=C(c1cccnc1)N1CCN(Cc2ccc3c(c2)OCO3)CC1	Mcl1 Bid PPI 61, 14-3-3 Bad PPI 76
CCOC(=O)c1c(-c2ccc(-c3ccccc3)cc2)csc1NC(=O)C1C2CCC(O2)C1C(=O)O (centres undefined)	Mcl1 Noxa PPI 56
O=C(O)c1cn(C2CC2)c2cc(N3CCN(S(=O)(=O)c4ccc5c(c4)OCCO5)CC3)c(F)cc2c1=O	none
CCN(CC)CCNC(=O)c1cc(-c2ccco2)nc2ccccc12	none
Fc1ccc(CSc2nncn2NCc2ccc3c(c2)OCO3)cc1	NCF1 inh 103
CC1(C)OC(=O)C(=Cc2ccc(-c3ccc(S(N)(=O)=O)cc3)o2)C(=O)O1	none
CCc1nc(N2CCCCC2)c2oc3ccccc3c2n1	none
COc1ccccc1NC(=O)CC(c1ccc(OC(C)C)cc1)c1ccccc1OC (centres undefined)	none
O=C(CNC(=O)C1COc2ccccc2O1)N/N=C\c1ccc(Cl)cc1 (centres undefined)	none (no result: Mcl-1 Bim block)
COc1ccc(NC(=O)c2[nH]ncc2[N+](=O)[O-])cc1	Mcl1 Bid PPI 80
O=C(CCn1c(=O)c2ccccc2n(Cc2cccnc2)c1=O)NCc1ccc2c(c1)OCO2	none
COc1ccc(-n2c(=O)/c(=C\c3cccs3)s/c2=C(/C#N)C(=O)N2CCN(C)CC2)cc1	none
O=C(c1c(F)c(F)c(F)c(F)c1F)N1CCN(c2cccc(C(F)(F)F)c2)CC1	none
O=C(CSc1ccccn1)N1CCc2ccccc21	none
CCn1c(-c2cc(C3CC3)nc3ccccc23)n[nH]c1=S	Mcl1 Noxa PPI 55
Nc1nc(SCc2ccc([N+](=O)[O-])cc2)nc2nc3c(cc12)CCCC3	Mcl1 Bid PPI 78.8
CC(=O)Nc1ccc(S(=O)(=O)NCC(CCC(=O)O)C(F)(F)F)cc1 (centres undefined)	Mcl1 Noxa PPI 60
CC1=NOC(=O)/C1=C/c1ccc(-c2ccc(Cl)cc2)o1	Mcl1 Bid PPI 67, NCF1 inh 116, Mcl1 Noxa PPI 67

Screens deposited in PubChem by several laboratories.
